VACV mCherry inh = vaccinia inhibition (mCherry reporter). Vaccinia virus mCherry reporter infection, fluorescence. Potency, µM (series often up to 36.5 µM), hits mostly inhibitors. hit rate 0.63% among 310,000. AID 720579; calls by dose curve; tested in A549 cells; note: nearly all actives have a fitted effect of over 35% in size
VACV Venus inh = inhibitors of vaccinia virus (Venus reporter); Vaccinia virus Venus reporter expression, fluorescence; Potency, µM (top dose mostly 36.5 µM), usual class: inhibitors; hit rate 0.46% among 330,000; AID 720580; calls by dose curve; tested in A549 cells; note: nearly all actives have a fitted effect of over 30% in size
Lassa entry inh = inhibitors of Lassa virus binding or cell entry | Lassa virus pseudotype entry inhibition, cell reporter | Potency, µM (highest dose often 37.9 µM), actives largely listed as inhibitors | hit rate 1.2% among 300,000 | AID 540256; calls by dose curve; tested in HEK293 cells; note: nearly all actives have a fitted effect of over 50% in size
HCMV inh = human cytomegalovirus inhibition. activity change, negative = inhibition, % at 57.5 µM. hit rate 4.5% among 410,000. HFF cells, HCMV-luciferase reporter, 72 h; stronger effect = lower value; in the data active = activity change below about -60%; inconclusive = no clear call, values can overlap the other calls; inactive = above about -39%
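Steps: HFFs plated, 16 h 37C; compounds added; HCMV-luciferase added to MOI 1 PFU/cell; 72 h 37C; OneGlo reagent, 5 min room temperature; luminescence read, normalized to controls.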
MARV entry inh = Marburg virus entry inhibition; Marburg virus pseudotyped entry inhibition, cell reporter; Potency, µM (top dose mostly 37.8 µM), usual class: inhibitors; hit rate 1.8% among 300,000; calls by dose curve; tested in HEK293 cells
FMDV antiviral = antivirals against foot and mouth disease virus | AID 1159524 | FMDV antiviral cell-based qHTS | Potency, µM (titrated, usually from 57.9 µM), actives largely listed as inhibitors | hit rate 1.2% among 410,000; calls by dose curve; tested in HEK293T cells; note: read-out not given here; nearly all actives have a fitted effect of over 45% in size
A number is an active result; . = inactive; ? = inconclusive; / = no result given; + = active, no number; [ ] = another dose, or the depositor's remark. Only some compounds are listed: those with a hit (about 6.5% of all), similar ones and a draw of the others.

SMILES | VACV mCherry inh | VACV Venus inh | Lassa entry inh | HCMV inh | MARV entry inh | FMDV antiviral
CCCCN(CCCC)C(=O)c1c[nH]c2ccc(S(=O)(=O)Nc3cccc(Cl)c3C)cc2c1=O | .[7.34 µM] | .[7.34 µM] | . | . | / | .
Cc1cnc(-n2ncc(C(=O)NCCc3cccnc3)c2C)nc1-c1cccs1 | ? | . | / | / | / | .
COC(=O)c1c(C(=O)OC)n(CCCN)c2ccc(C)cc12 | . | . | ? | . | 8.2µM | .
CC(=O)N1CCCc2cc(S(=O)(=O)N(C)CC(=O)Nc3cccc(C)c3C)ccc21 | . | . | . | . | / | .
O=[N+]([O-])c1ccc(O)c(-c2cc(C(F)(F)F)nc(-c3ccccc3)n2)c1 | / | / | / | -101 | . | ?
Cc1cc(Cl)ccc1NC(=O)CN1CCCC1 | . | . | ? | . | . | .
O=S(=O)(c1ccc(Cl)cc1)N1CCN(C(=S)Nc2ccc(F)c(Cl)c2)CC1 | . | ? | ? | -61.8 | ? | .
CCOC(=O)N1CCN(CC(=O)Nc2c(C(=O)OC)[nH]c3ccc(Cl)cc23)CC1 | ? | . | ? | ? | ? | 32µM
O=C(COC(=O)c1ccccc1C(=O)c1ccc(Cl)cc1)NCCc1ccccc1 | ? | ? | . | -76.3 | ? | .
CS(=O)(=O)N(Cc1ccccc1)c1ccc(C(=O)Nc2ccc(Cl)cc2)cc1 | . | . | ? | -88 | / | ?
Cc1ccc(-c2csc3ncnc(SCC(=O)O)c23)cc1 | . | . | . | . | . | .
COc1cc(CNCCc2ccccc2)cc(Br)c1OCC(=O)Nc1ccccc1C | / | / | . | . | 21µM | .
CC(C)(C)c1ccc(-n2nc(C(N)=O)c(O)cc2=O)cc1 | . | . | . | . | ? | .
COC(=O)C1=C[C@@]2(c3ccc(F)cc3[C@@H](OC)[C@@H]2C)[C@@H]2C=C[C@H]1C2 | / | / | / | / | . | /
C#CCNC(=O)C1CCN(c2cc(C)nc(-c3ccccc3)n2)CC1 | . | . | . | -95 | . | .
CCSc1nc2ccccc2n1C(=O)/C=C/c1ccc(OC)c(OC)c1 | 28µM | ? | 6.3µM | -100 | ? | 20µM
C=CCN1[C@@H](C(C)C)COCCS1(=O)=O | . | . | / | / | / | /
COc1ccccc1NC(=O)CSc1c2c(nc3ccccc13)CCC2 | . | ? | . | . | . | ?
Cc1noc(C)c1S(=O)(=O)N1CCN(c2ccccc2)CC1 | . | . | / | . | / | .
CCN1C(N(C)CCOC)=NC(c2cccc(F)c2)C(C(=O)OC)=C1C (stereo not given) | / | / | ? | / | . | /
Cc1ccc(-c2csc(NC(=O)COC(=O)c3cccc(S(=O)(=O)N4CCOCC4)c3)n2)cc1 | / | / | . | . | ? | .
Cc1ccc(S(=O)(=O)N(C)C)cc1-n1c(SCC(=O)Nc2ccc(F)cc2)nc2ccccc2c1=O | / | / | / | . | . | .
CC1(C)OC(=O)C2(Cc3cc([N+](=O)[O-])ccc3N3CCCCC32)C(=O)O1 (stereo not given) | . | . | / | / | / | /
Cc1ccc(-n2ncc(C(=O)NCCc3ccsc3)c2C2CCN(C(=O)OC(C)(C)C)CC2)c(C)c1 | . | . | ? | . | / | .
Cc1ccc(C(=O)Nc2ncc(Cc3ccc(SC(F)F)cc3)s2)cc1 | . | ? | ? | -63 | . | .
SMILES | VACV mCherry inh | VACV Venus inh | Lassa entry inh | HCMV inh | MARV entry inh | FMDV antiviral
CCN1C(=O)[C@H]2[C@H]3[C@H](O)[C@H](O)C/C(=N\OC[C@@H](O)COCc4ccco4)[C@@H]3CC[C@H]2C1=O | / | / | / | / | . | /
O=c1c2cn[nH]c2nc(SCc2ccccc2F)n1-c1ccc(Br)cc1 | . | . | ? | -71 | ? | .
CN(C)S(=O)(=O)c1ccc(-c2csc(N/N=C/c3ccc(O)cc3)n2)cc1 | ? | ? | 7.1µM | ? | 7.3µM | 14µM
O=C(Nc1ccn2ccnc2n1)c1ccccc1OC(F)(F)F | / | / | / | . | / | /
Nc1cc(=O)[nH]c(=O)n1-c1cccc(F)c1 | . | . | . | -84 | . | .
Cc1[nH]c2ccccc2c1CC(=O)Nc1ccc(Nc2cccnc2)c(-c2cc(F)cc(F)c2)c1 | / | / | / | . | / | /
COc1cc(/C=N/NC(=O)c2cccc([N+](=O)[O-])c2)ccc1O | / | / | / | . | / | .
Cc1cc(N=Cc2c(O)n(-c3ccc4c(c3)OCO4)c(=O)c3ccccc23)ccn1 | / | / | ? | -92 | ? | .
CC1CCN(C(=O)COc2ccc(Nc3ccccc3)cc2)CC1 | . | . | . | -74 | ? | .
CC(=O)N1c2ccc(S(=O)(=O)NCC3CCC(C(=O)Nc4ccc(C)cc4)CC3)cc2CC1C (stereo not given) | . | . | . | . | / | ?
COc1ccc(CCCC(=O)NCc2ccccc2)cc1C | . | . | 8.2µM | . | . | .
O=C(NC(=S)N(CCCCO)C1CCCCC1)c1sc2ccccc2c1Cl | . | ? | ? | ? | 13µM | /
CN1CCN(Cc2ccc(-c3cc4ncnc(Nc5ccc(OCc6cccc(F)c6)c(Cl)c5)c4s3)o2)CC1 | / | / | 20µM | / | / | /
O=C(c1ccccc1Br)N(Cc1ccccc1)c1ccccc1 | . | . | ? | -61.5 | ? | .
Cc1nn2c(=O)cc(COC(=O)c3ccc(NC(=O)c4cccc(Br)c4)cc3)nc2s1 | . | . | . | . | / | 18µM
Cc1nnnn1/C(=C\c1ccccc1)C(=O)OCC(=O)NC1CCCCC1 | ? | ? | ? | . | 11µM | 8.9µM
CCOC(=O)c1c(NC(=O)CN2CCCCC2)sc(C)c1C | / | / | / | . | / | .
Cc1ccc(C(=O)CCC(=O)Nc2ccc(Cl)c(S(=O)(=O)Nc3cccc(Cl)c3)c2)cc1 | . | . | ? | . | . | .
Cc1cc(NN=Cc2ccccn2)nc2c(C)cccc12 | / | / | / | . | / | /
O=C(NCc1ccccc1)O[C@H]1CC[C@@]23CCCN2C(=O)CCC[C@H]3[C@H]1Cc1ccccc1 | / | / | / | . | / | /
CN(C)c1ncc2nc(-c3ccc(F)cc3)c(=O)n(C)c2n1 | / | / | / | / | / | .
Cc1ccc(NS(=O)(=O)c2ccc(C(=O)N3CCN(c4ncccn4)CC3)cc2)cc1 | . | ? | 7.94µM | -77.2 | ? | ?
C=CCN1C(=O)/C(=C/c2ccc3c(c2)CCCN3CCC)C(=O)NC1=S | . | . | . | . | . | 32µM
Cc1ccc(C(=O)NC2CCCCC2)cc1 | . | . | . | . | . | /
O=C(Nc1ccc(F)c(Cl)c1)N1CCC(CN2CCc3ccccc3C2)CC1 | . | . | . | . | / | .
SMILES | VACV mCherry inh | VACV Venus inh | Lassa entry inh | HCMV inh | MARV entry inh | FMDV antiviral
COc1ccc(/C=C/c2nnc(NC(=O)COc3ccc(Cl)cc3)s2)cc1 | . | . | / | / | / | /
Cc1cc(C)c(NC(=O)CSc2nccn2-c2cccc(Cl)c2)c(C)c1 | . | . | . | . | / | .
O=C(Nc1ccc(Cl)cc1)C1CCN(S(=O)(=O)c2ccc(Br)s2)CC1 | . | . | ? | -96 | . | ?
O=C(CN1C(=O)CCC1=O)Nc1nc(-c2ccc3ccccc3c2)cs1 | / | / | / | ? | / | .
COc1ccc(OCCn2cc(C(=O)c3ccco3)c3ccccc32)cc1 | . | . | ? | . | . | ?
CCOc1ccc(NCc2cccn2-c2nnc(N3CCC(C(=O)NCCCN4C(C)CCCC4C)CC3)s2)cc1 (stereo not given) | ? | . | . | ? | ? | .

Source: PubChem (National Center for Advancing Translational Sciences (NCATS))
